# Measured values as given in ChEMBL document CHEMBL3988442, “University of Dundee, Small-Polar-MMV Screening Library” (2021).
# The campaign covered roughly 48,000 compounds. About 13,000 (27%) showed an effect of 50% or more. Some of the results follow.
# Tested on: Wolbachia pipientis
# Experiment: Anti-Wolbachia Cell-Based Screen
# Type: functional
# Set-up: scale not given: in the data most compounds retested in dose-response had high values
# Details: 5 µM
row,SMILES,Percent Effect
1,COCC(=O)N(C)Cc1nc(N(C)C)ncc1-c1ccncc1,115.9%
2,CN(Cc1ccco1)C(=O)C1=NN(C)C(=O)CC1,140.7%
3,O=C(NCc1cccs1)c1nc2c(o1)CN(c1ncccn1)C2,0.5771%
4,CS(=O)(=O)N1CC[C@@H](CC(=O)O)[C@@H](CC2=NCCc3cc(F)ccc32)C1,-4.983%
5,Cc1c(Br)cccc1CNC1(CCO)CCOCC1,-8.762%
6,O=C1CC2(CCN(Cc3ncc[nH]3)CC2)CN1Cc1ccc(Cl)cc1,9.235%
7,Cc1noc(C2CCC3(CCN(C(=O)C4=CCCCC4)CC3)O2)n1 (stereo not drawn),-12.42%
8,Cc1csc(CN2CCC3(CC2)COC(COCC2CC2)C3)n1.O=C(O)C(F)(F)F (stereo not drawn),87.23%
9,COc1ccc(-c2noc([C@@H](C)NC(=O)CC(C)C)c2C(=O)O)cc1,0.3938%
10,CC(C)c1nc(C2CCCN2Cc2ccccc2C#N)no1 (stereo not drawn),6.567%
11,CS(=O)(=O)N1CCC(NCC2(N3CCOCC3)CCCCC2)CC1,-12.17%
12,CCN(CC)C(=O)Cn1c(-c2ccc(Cl)cc2)nc(C)c(CCO)c1=O,119.6%
13,CC(=O)N1CCCc2ccc(S(=O)(=O)N3CCCCC3C)cc21 (stereo not drawn),-24.19%
14,Cc1ccc(OCC2CCCN(C(=O)CN3CCOCC3)C2)cc1 (stereo not drawn),-2.27%
15,NC(=O)c1cnc(NCC(=O)NCc2ccco2)c(Cl)c1,-1.038%
16,CC(C)c1nnc2n1CCN(Cc1csc(-c3cnn(C)c3)n1)C2,-7.082%
17,Cc1cc2cc(Nc3c(C#N)c(=O)n(C)c(=O)n3C)ccc2[nH]1,4.966%
18,COc1cc(CNc2nc(C(F)(F)F)no2)cc(OC)c1OC,5.574%
19,CCNC(=O)c1ccnc(N2CCCC(COc3ccccc3C)C2)c1 (stereo not drawn),3.224%
20,COc1ncccc1C(=O)N1CCCC1c1c(C)n[nH]c1C (stereo not drawn),-9.272%
21,CC(=O)NCCC1CCCCN1S(=O)(=O)c1cccc(Cl)c1 (stereo not drawn),153.7%
22,Cc1cnn(CC2CN(CC(=O)NCc3ccccn3)CCO2)c1 (stereo not drawn),-0.3283%
23,CCNC(=O)NCC(CC)(OC)c1ccccc1 (stereo not drawn),2.354%
24,Cc1nsc(N2CCCN(c3nc(C4CC4)ns3)CC2)n1,3.492%
25,CN(CCOCC(F)(F)F)CC1CCN(CCO)CC1,-6.866%

row,SMILES,Percent Effect
1,Cc1nc[nH]c1CN(C)CC1CCCN(CCc2ccc(Cl)cc2)C1 (stereo not drawn),-5.725%
2,COc1ccnc(N2CCN(C(=O)Cc3ccsc3)CC2)n1,128.2%
3,COCCN1CCN(C(=O)c2ccc(C)cc2OC)[C@H]2CS(=O)(=O)C[C@H]21,5.009%
4,COCCN(Cc1ccccn1)C(=O)Nc1cccnc1N1CCCC1,-3.62%
5,FC(F)(F)CCc1ccnc(NCc2csc(N3CCOCC3)n2)n1,9.156%
6,O=C(O)c1ccccc1-n1cc(CN2CCOC(c3cc[nH]n3)C2)cn1 (stereo not drawn),92.78%
7,CCOc1ccc(CC(=O)N(CCC(=O)OC)CC2CCCO2)cc1 (stereo not drawn),5.007%
8,CN(Cc1ccc(Cl)s1)C(=O)CN(C)C1CCCc2ccccc21 (stereo not drawn),-6.291%
9,CC(C)n1c2ccccc2c2c1cc(C(=O)NCCO)n2C(=O)N(C)C,98.19%
10,Cc1cncc(C2CCCN(C(=O)c3scnc3C)C2)n1 (stereo not drawn),-6.162%
11,CCC1CCCN(C(=O)Cc2csc(-c3ncccn3)n2)C1 (stereo not drawn),-10.41%
12,CN1CCC(NC(=O)Nc2ccc(F)c(Br)c2)C1=O (stereo not drawn),-1.465%
13,CC(C)=CCN1CC2(CCN(Cc3c(F)cccc3F)CC2)CC1=O,-3.567%
14,CN(Cc1cccnc1)CC1CC12CCN(c1nncs1)CC2.O=C(O)C(F)(F)F.O=C(O)C(F)(F)F.O=C(O)C(F)(F)F (stereo not drawn),10.12%
15,CCC(C)(CNC(=O)Nc1nncs1)N1CCOCC1 (stereo not drawn),-7.544%
16,COCCNC(=O)[C@@H]1CN(c2ncccn2)C[C@H]2OCC[C@H]21,-43.81%
17,CC(C)C(NC(=O)Nc1cnn(CC(N)=O)c1)c1ccc(Cl)cc1 (stereo not drawn),4.509%
18,Cc1ccc(CN2CCC3(CC2)CC(CC(=O)NC(C)C)CO3)s1.O=C(O)C(F)(F)F (stereo not drawn),100.2%
19,Fc1ccc(CN2CCC3(CC2)CC(c2cccnc2)CO3)cc1.O=C(O)C(F)(F)F.O=C(O)C(F)(F)F (stereo not drawn),97.05%
20,O=C(c1ccc(O)c(Cl)c1)N1CCC(c2n[nH]c(C3CC3)n2)CC1,7.915%
21,CS(=O)(=O)NCC1CCCN(C(=O)COc2ccc(F)cc2)C1 (stereo not drawn),-1.733%
22,CCN(CC)C(=O)c1cnc(Sc2nccn2C)c(Cl)c1,-3.996%
23,O=C(CSc1nnc[nH]1)NCc1cccs1,-6.872%
24,CN(Cc1cc2n(n1)CCCN(C(=O)N1CCCC1)C2)Cc1nccs1,94.61%
25,CCN(CC(=O)NC(C)C)S(=O)(=O)N1CCCCCC1,9.147%

row,SMILES,Percent Effect
1,NC(=O)COc1ccc(CN2CCC(O)(CN3CCCCC3)C2)cc1Cl (stereo not drawn),-2.336%
2,CC(C)C(C(=O)NCC1CC1)n1cnc2cc(F)c(F)cc21 (stereo not drawn),-9.964%
3,COCc1cncc2c1CCN(C(=O)c1cccc(C#N)c1)C2.O=C(O)C(F)(F)F,95.5%
4,CCCn1ncc(C2CC(=O)NCc3nc4cc(C)ccn4c32)c1C (stereo not drawn),7.732%
5,CC(c1nc(C2CC2)no1)N1CCN(Cc2cccc(F)c2F)CC1 (stereo not drawn),13.59%
6,Cc1noc([C@@H]2C[C@H]3OCC[C@H]3N(Cc3sccc3C)C2)n1.O=C(O)C(F)(F)F,9.269%
7,O=C1NCCCN1Cc1nc(-c2ccc(N3CCCCC3)cc2)no1,-15.88%
8,CC(C)NC(=O)c1ccc2c(c1)nc1n2CCN(Cc2ccccc2)C1,112.9%
9,CCCN1CCC(NC(=O)c2csc(C)c2C)CC1,2.027%
10,O=c1c(C(F)(F)F)cccn1Cc1nnc(-c2cccnc2)o1,-24.3%
11,Cc1ccc(C(=O)NS(C)(=O)=O)cc1I,-7.571%
12,CCC(C)N(Cc1ccncc1)C(=O)CCSC (stereo not drawn),-18.32%
13,Cc1cccc(NC(=O)CN(C)C(=O)c2scnc2C)n1,117.3%
14,Cc1csc(C2(NCc3nc(-c4ccco4)oc3C)CCCC2)n1,21.68%
15,Cc1cnn(-c2ccc(C(=O)N3CCCC(n4ccnc4C)C3)cc2)c1 (stereo not drawn),110%
16,CS(=O)(=O)NC1CCN(C(=O)NCCNc2ccccn2)CC1,2.154%
17,Cc1ccc(CN2CCOC3(CCCN(C(=O)c4ccco4)C3)C2)o1 (stereo not drawn),-7.626%
18,CCCc1cc(C(=O)N2CCC3(CC2)CN(CCN(C)C)C(=O)O3)no1,-10.71%
19,Cc1noc(C)c1CN(C)C(=O)C1CCN(S(N)(=O)=O)CC1,-4.387%
20,CCn1c(CN2CCC(O)(C(=O)OC)CC2)nc2c(F)cccc21,-8.235%
21,Cl.Cn1ncc2c1CCCC2NCc1ccc(Br)s1 (stereo not drawn),-6.912%
22,CCCn1ncc(CN2C[C@@H]3CCCN3C[C@H]2Cc2ccccc2)c1C,112.1%
23,N#CCCN(Cc1cccnc1)C(=O)c1cccc(-n2cnnn2)c1,-18.3%
24,CCCN1C(=O)[C@@H]2[C@@H](CCN2C(=O)COC)N(Cc2cccs2)C1=O,27.38%
25,CN(C)S(=O)(=O)N1CCN(C(=O)c2ccc3ccn(C)c3c2)CC1,5.412%

row,SMILES,Percent Effect
1,Cc1nc(C)n(C2CCCN(C(=O)CCOc3cccc(F)c3)C2)n1 (stereo not drawn),103.4%
2,Cc1ccc(CN(C)C(=O)CN2CCOC(Cn3cccn3)C2)o1 (stereo not drawn),114.2%
3,Cc1noc(C)c1C(=O)NCC(c1ccc(F)cc1)N(C)C (stereo not drawn),-4.601%
4,Cn1ccc(C(=O)N2CCN(c3nccs3)CC2)cc1=O,97.2%
5,CCOc1ccc(-n2ccc3nc(N4CCCC4)ncc3c2=O)cc1,-8.321%
6,O=C(C1=CCCC1)N1CCC[C@]2(C[C@@H](OCc3ccncc3)CO2)C1.O=C(O)C(F)(F)F,-18.3%
7,Cc1nccn1-c1cc(CNC(=O)c2ccnc(N(C)C)c2)ccn1,25.84%
8,Cn1cc(CN2CCC(F)(F)C3(CCN(c4ccccn4)C3)C2)cn1.O=C(O)C(F)(F)F.O=C(O)C(F)(F)F (stereo not drawn),97.58%
9,O=C1CCCc2occ(C(=O)N3CCCC4(CCNC4)C3)c21 (stereo not drawn),-0.7654%
10,Cc1cc2c(cc1C(=O)N1CC[C@H](CO)[C@@H](O)C1)OCCO2,-2.803%
11,CNC(=O)c1cc(NC(=O)NC(C)CCc2cccn2C)ccc1F (stereo not drawn),0.1416%
12,Cc1ccc(N2CCC(C(=O)O)(n3ccc(C(C)C)n3)CC2)nn1,-12.67%
13,NC(=O)COc1cccc(C(=O)Nc2cnc3n2CCCC3)c1,11.29%
14,COCCOCC(=O)N(C)Cc1ccc(OCc2cccs2)cc1,0.8009%
15,CCN(Cc1ccccc1)c1ncnc2c(C)nn(CC)c12,90.55%
16,O=C(NC1CCOC1)c1cccc(S(=O)(=O)NCCCc2ncc[nH]2)c1 (stereo not drawn),-8.272%
17,CCCOc1ccc(C(=O)N2CCN3CCNC(=O)C3C2)cc1Cl (stereo not drawn),-5.744%
18,Cc1cccc(C2CCCN2S(=O)(=O)N(C)C)n1 (stereo not drawn),98.12%
19,O[C@@H]1Cc2ccccc2[C@@H]1Nc1ncccc1F,-3.78%
20,Cc1cccnc1C(NC(=O)CNC(=O)c1ccoc1C)C(C)C (stereo not drawn),-9.405%
21,Cc1cnc(C(=O)N2CCC3(CCN(Cc4ccccn4)C3=O)C2)cn1.O=C(O)C(F)(F)F (stereo not drawn),102.4%
22,COC(=O)N1CCC2(CC1)CC(c1ccccc1)CN(C)C2 (stereo not drawn),-13.78%
23,CC(Cn1cccn1)NC(=O)C1=Cc2ccccc2OC1 (stereo not drawn),2.492%
